# Laboratory results from PubChem BioAssay AID1511 (Johns Hopkins Ion Channel Center, 2009).
# Out of some 310,000 compounds screened, about 1,600 (0.52%) were called active. Many of the other results were omitted from the sample, so actives are more common in it than they were. A number with no mark means an inactive call.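 How the source made its calls: active means activation above the mean of controls blocked by dofetilide plus 5 SD; inactive means the rest.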
# Target: Voltage-gated inwardly rectifying potassium channel KCNH2 (Homo sapiens) (UniProt Q12809)
# Sequence (Q12809 whole entry, looked up): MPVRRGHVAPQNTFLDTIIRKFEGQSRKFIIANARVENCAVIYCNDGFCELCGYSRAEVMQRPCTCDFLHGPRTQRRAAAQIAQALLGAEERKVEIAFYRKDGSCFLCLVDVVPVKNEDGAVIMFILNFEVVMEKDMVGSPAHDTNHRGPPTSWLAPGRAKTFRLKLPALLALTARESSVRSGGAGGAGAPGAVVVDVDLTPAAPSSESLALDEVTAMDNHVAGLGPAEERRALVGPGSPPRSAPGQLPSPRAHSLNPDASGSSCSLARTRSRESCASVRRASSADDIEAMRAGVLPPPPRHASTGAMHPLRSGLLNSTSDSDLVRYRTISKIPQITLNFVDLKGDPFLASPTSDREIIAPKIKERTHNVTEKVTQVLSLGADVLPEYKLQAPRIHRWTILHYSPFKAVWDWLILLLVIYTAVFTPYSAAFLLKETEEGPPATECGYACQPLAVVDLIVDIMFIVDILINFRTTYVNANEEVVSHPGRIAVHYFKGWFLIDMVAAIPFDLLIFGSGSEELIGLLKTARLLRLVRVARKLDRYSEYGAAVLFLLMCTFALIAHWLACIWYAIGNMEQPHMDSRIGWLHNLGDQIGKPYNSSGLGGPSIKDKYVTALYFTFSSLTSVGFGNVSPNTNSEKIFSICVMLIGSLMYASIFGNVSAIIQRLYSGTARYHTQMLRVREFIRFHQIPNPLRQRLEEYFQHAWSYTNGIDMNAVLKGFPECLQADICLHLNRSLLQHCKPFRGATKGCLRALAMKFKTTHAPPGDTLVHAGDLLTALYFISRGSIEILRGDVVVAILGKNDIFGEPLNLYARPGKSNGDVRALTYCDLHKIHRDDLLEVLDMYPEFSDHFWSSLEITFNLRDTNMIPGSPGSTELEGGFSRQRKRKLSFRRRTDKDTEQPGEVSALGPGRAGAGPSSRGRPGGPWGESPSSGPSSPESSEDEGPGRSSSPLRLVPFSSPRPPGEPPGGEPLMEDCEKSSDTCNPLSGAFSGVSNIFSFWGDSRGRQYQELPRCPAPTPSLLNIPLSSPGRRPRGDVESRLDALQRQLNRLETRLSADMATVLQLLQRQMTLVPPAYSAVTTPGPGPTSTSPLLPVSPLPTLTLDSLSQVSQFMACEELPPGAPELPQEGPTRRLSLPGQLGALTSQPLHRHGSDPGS
# Assay: compounds relieving dofetilide block of hERG – cell-based, CHO-hERG, FluxOR thallium flux, dofetilide IC70, primary screen (AID 1511);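 further: thallium influx through hERG after potassium depolarization seen as dye fluorescence rise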
# Conditions: dofetilide IC70 present, at 10 µM, active compounds read high
row,SMILES,"activation (rescue from dofetilide block), less the hit threshold"
1,CCCCOC(=O)NCN1C(=O)C2C3C=CC(C3)C2C1=O (stereo not drawn),-3.35%
2,COc1ccc(C(=O)N2CCCN(C)CC2)c(OC)c1,0.38%
3,O=C(CSc1nnnn1C1CCCC1)Nc1ccc2c(c1)OCCO2,6.54% (active)
4,Cn1c(SCC(=O)N2CCOCC2)nnc1-c1ccc2ncccc2c1,-4.81%
5,COc1ccc(/C=C2/S/C(=N/N=C3\CC4CCC3(C)C4(C)C)NC2=O)cc1 (stereo not drawn),19.7% (active)
6,CCC1OC(c2ccc([N+](=O)[O-])cc2)=Nc2ccccc21 (stereo not drawn),-15.1%
7,CCOc1ccc2nc(/N=C/c3nc(-c4ccccc4)oc3O)sc2c1,17.1% (active)
8,COc1ccc(COC(=O)N/N=C(\C)CC(=O)Nc2ccc(Cl)cc2)cc1,-11.8%
9,CCCN(C(=O)CSc1nnnn1C)c1c(N)n(Cc2ccccc2)c(=O)[nH]c1=O,-7.93%
10,Cc1cccc(NC(=O)c2ccc3ccccc3n2)n1,-1.08%
11,COc1ccc(CCNC(=O)NS(=O)(=O)c2ccc(C)cc2)cc1OC,0.48%
12,CCOc1ccc(N=C2NC(=O)S/C2=C\c2ccc(O)cc2)cc1,-4.52%
13,CCOC(=O)N1CCC(NC(=O)c2ccc3nc(N4CCOCC4)sc3c2)CC1,-5.7%
14,Cc1ccc(C(C)C)cc1OCC(=O)Nc1ccccc1N1CCCC1,-20.3%
15,O=c1c2ccccc2ncn1CCCCOc1ccccc1F,-7.18%
16,O=C(O)c1ccccc1-c1ccccc1C(=O)NCCc1ccccc1,-5.86%
17,COCCCNC(=O)CN1C(=O)CSc2ccc(S(=O)(=O)N3CCOCC3)cc21,-5.64%
18,Cn1c(SCC(=O)N2CCCC2)nnc1-c1ccc2c(c1)OCO2,-8.24%
19,O=C(CSc1ccccn1)N1CCN(S(=O)(=O)c2ccc(Cl)cc2)CC1,-10.1%
20,Cc1cc(C(=O)NCCc2ccc(Cl)cc2)c(C)o1,-9.03%
21,CC1(C)Cc2c(sc(NC(=O)C(=O)N3CCOCC3)c2C#N)CO1,-11.7%
22,Cc1ccc2c(c1)N(CC(=O)N1CCC(C)CC1)C(=O)c1cccnc1O2,-4.18%
23,COc1ccc(CN2CCOC2=O)cc1OC,-6.78%
24,CN(C)c1cc(N)c2ccccc2n1 (tested in a mixture with another compound),5% (active)
25,Cc1ccc(S(=O)(=O)Oc2ccc(/C=N/NC(=O)c3c(Cl)cnn3C)cc2)cc1,-18.1%

row,SMILES,"activation (rescue from dofetilide block), less the hit threshold"
1,COc1cc(NS(=O)(=O)c2ccc3ccccc3c2)c2ncccc2c1,5.48% (active)
2,Cc1cc2c(cc1S(=O)(=O)NCc1ccc(Cl)cc1)OCC(=O)N2,-9.71%
3,O=C1NC(c2ccccc2)Oc2ccccc21 (stereo not drawn),-10.1%
4,CCCCNC(=O)CCn1c(=S)[nH]c2cc3c(cc2c1=O)OCO3,-6.01%
5,O=C(COC(=O)c1ccco1)NCc1ccc(Cl)cc1,-0.71%
6,C=CCNC(=S)NNC(=O)c1cc(Cl)ccc1OC,-3.41%
7,CCC1(C)Cc2c(sc3nc(SC)[nH]c(=O)c23)CO1 (stereo not drawn),-9.23%
8,COc1ccc(Cl)cc1C(=O)NNC(=S)NC(=O)/C=C/c1ccco1,34.2% (active)
9,Cc1ccc(NC(=O)C(CC(=O)O)C2CCCO2)c(C)c1 (stereo not drawn),-3.96%
10,CSc1cccc(NC(=S)N(C(C)C)C(C)c2ccccn2)c1 (stereo not drawn),-10.5%
11,O=C1c2ccccc2C(=O)N1CCCc1nc(-c2ccccc2)no1,-6.67%
12,O=C(OCC(=O)N1CCN(C(=O)c2ccco2)CC1)c1cccc(O)c1,-4%
13,CC(C)c1nc2ccc(C(=O)O)cc2[nH]1,-0.43%
14,CC(C)NC(=O)CCCn1c(=S)[nH]c2cc3c(cc2c1=O)OCO3,-9.07%
15,Cc1cc(C)c(NC(=O)CS(=O)CC(=O)Nc2cccnc2)c(C)c1 (stereo not drawn),7.98% (active)
16,Cc1cccc(C(=O)NC(=S)N(C)C2CCCCC2)c1,11.6% (active)
17,O=C(CN(CC1CCCO1)C(=O)CNS(=O)(=O)c1ccc(F)cc1)NCc1ccco1 (stereo not drawn),4.78% (active)
18,FC(F)(F)Oc1ccc(NC(=S)NCc2ccccc2)cc1,-9.66%
19,O=C(NCc1ccccn1)c1c(O)c2c([nH]c1=O)CCCC2,-0.66%
20,CCN(CC)c1ccc(C(=O)c2cnc(/N=C/N(C)C)s2)cc1,-22%
21,COc1ccc(S(=O)(=O)N2CCOC2CNC(=O)C(=O)NCc2ccncc2)cc1OC (stereo not drawn),-6.76%
22,Cc1nn(C)cc1N1C(=O)c2cccc3c(N)ccc(c23)C1=O,-54.8%
23,CCN1CCc2nc(NC(=O)c3cc(F)c(F)cc3Cl)sc2C1,15.1% (active)
24,CCc1ccc(CN(C)C(=O)CCc2nnc(-c3ccc(-c4ccccc4)cc3)o2)nc1,-22.3%
25,COc1ccc(CCc2nnc(CCC(=O)NCc3cnn(-c4ccccc4C)c3)o2)cc1,-3.52%

row,SMILES,"activation (rescue from dofetilide block), less the hit threshold"
1,COC(=O)c1cn(C)c2ccc(S(=O)(=O)N3CC(C)CC(C)C3)cc2c1=O (stereo not drawn),-10.9%
2,COC(=O)c1sc(NC(=S)NC(=O)c2ccc(C)cc2)nc1C,7.72% (active)
3,Cc1ccc(CNC(=O)CCNS(=O)(=O)c2cccc3nonc23)cc1,-9.61%
4,CC(C)CCNC(=O)C1CCC(CNc2c(N3CCC(C)CC3)c(=O)c2=O)CC1 (stereo not drawn),-6.27%
5,CCNC(=S)Nc1ccc(OC(F)(F)F)cc1,-17.9%
6,O=C(/C=C/c1ccco1)NC(=S)N1CCCCC1,-8.68%
7,O=C1c2cccnc2C(=O)N1Cc1cccs1,-8.43%
8,CCCc1nc2sc3c(c2c(=O)n1NC(=O)CCCl)CCCC3,-1.21%
9,CCOC(=O)/C=C/C(=O)OCC(=O)NC(c1ccccc1)c1ccccc1,-0.47%
10,O=C(CCc1ccccc1)NCCc1cccs1,-5.64%
11,Cn1c(CC(=O)Nc2ccc(F)cc2)nnc1SCC(=O)NC1CCCCC1,-1.47%
12,COc1ccc(CC(=O)N2N=C(C)CC2(O)C(F)(F)F)cc1 (stereo not drawn),-4.8%
13,COc1ccc2oc(N)c(C=O)c(=O)c2c1,-3.18%
14,O=C(COC(=O)c1ccccc1NC(=O)c1ccco1)Nc1ccc2c(c1)OC(F)(F)O2,-13.6%
15,CCOC(=O)c1c(NC(=S)Nc2ccccc2)sc2c1CCN(C)C2,-15.5%
16,CCOC(=O)c1c(NC(=O)C2(C)Cc3ccccc3C(=O)O2)sc2c1CCCC2 (stereo not drawn),-5.83%
17,Cc1ccc2nc(-c3ccccn3)cc(C(=O)Nc3ccc4c(c3)OCO4)c2c1,-4.32%
18,CCC1(C)Cc2c(sc3nc4n(c(=O)c23)CCCS4)CO1 (stereo not drawn),-3.92%
19,CCc1ccc(NC(=O)C(=O)N/N=C(\C)CC(=O)NCCOC)cc1,6.83% (active)
20,Cc1ccc(N2C(=O)C3N=NN(CC(=O)N4N=C(c5cccc6ccccc56)CC4c4ccccc4)C3C2=O)cc1 (stereo not drawn),-4.02%
21,O=C(CN(CC1CCCO1)C(=O)CNS(=O)(=O)c1ccccc1)NCc1ccccc1 (stereo not drawn),-7.03%
22,COC(=O)c1cccc(-n2[nH]nnc2=S)c1,-7.53%
23,Cn1cc(S(=O)(=O)N2CCN(c3ccc(F)cc3)CC2)c(=O)n(C)c1=O,-3.11%
24,O=C(CCl)Nc1cccc(CP(=O)(c2ccccc2)c2ccccc2)c1,-8.43%
25,CCCCn1c(=S)[nH]c2ccccc2c1=O,7.08% (active)

row,SMILES,"activation (rescue from dofetilide block), less the hit threshold"
1,Cc1nc(N2CCOCC2)sc1C(=O)NN,4.6% (active)
2,O=C(CN1CCN(S(=O)(=O)c2cc(Cl)ccc2Cl)CC1)c1ccc(O)c(O)c1,-1.99%
3,O=C(O)c1cccc(N2C(=O)Nc3ccccc3N2O)c1,5.69% (active)
4,Cc1nn(CC2CC2)c(=O)n1N(C)c1ncc(C(F)(F)F)cc1Cl,-8.88%
5,O=C(CCn1c(=S)[nH]c2cc3c(cc2c1=O)OCO3)NCc1ccc(Cl)cc1,4.99% (active)
6,COc1ccc(CN2CC[C@H]3C=CC[C@@H](C(=O)N4CCOCC4)[C@H]3C2=O)cc1OC,5.8% (active)
7,O=c1[nH]c(/C=C\c2cccc(C(F)(F)F)c2)nc(O)c1[N+](=O)[O-],-0.14%
8,CS(=O)(=O)c1sc(C(=O)NC(=S)Nc2ccc(OC(F)(F)F)cc2)c2c1C=CCC2,6.46% (active)
9,Fc1ccc2nc(Nc3nc4c(s3)CCCC4)sc2c1,10.5% (active)
10,CCOC(=O)N1CCN(C(=O)c2ccc(CN(c3ccc(C)c(C)c3)S(C)(=O)=O)cc2)CC1,4.64% (active)
11,COc1ccc2c(c1)OC(O)(C(F)(F)C(F)F)CC2=O (stereo not drawn),-2.37%
12,Nc1nc(SCC(=O)N2CCN(S(=O)(=O)c3ccc(Cl)cc3)CC2)n[nH]1,-4.93%
13,C=CCC1=C/C(=C\c2c(N)n3nc(CC(=O)N4CCOCC4)sc3nc2=O)C=C(OC)C1=O,-8.72%
14,S=c1ccc2ccccc2[nH]1,-11.4%
15,Cc1ccc(S(=O)(=O)c2c[nH]c3ccc(C)cc3c2=O)cc1,-9.36%
16,CC1(C)Cc2cccc(OCC(=O)NCc3ccccc3)c2O1,-7.06%
17,CN(CCc1cn[nH]c1)C(=O)CC1C(=O)NCCN1Cc1cccc(Oc2ccccc2)c1 (stereo not drawn),-5.68%
18,Cc1n[nH]c(=O)c2c(NC(=O)COC(=O)c3ncc(Cl)c(Cl)c3Cl)oc(C)c12,-12.6%
19,CCOc1cc(CNn2c(C)nnc2SCC(=O)NC(C)(C)C)ccc1OCC(=O)NC(C)(C)C,-9.51%
20,N#Cc1c(-c2ccccc2)cc(-c2ccccc2)nc1SCC(=O)O,-12.9%
21,O=C(CSc1nnc(-c2ccccc2O)o1)NC1CCCCC1,-7.03%
22,Cc1c(CN2CCC(CO)(CCOc3ccccc3)CC2)[nH]c2ccc(Cl)cc12,-21.9%
23,CCc1ccc(C2N3CC4([N+](=O)[O-])CN2CC([N+](=O)[O-])(C3)C4(C)C)cc1 (stereo not drawn),-4.31%
